Results taken from PubChem BioAssay (NCATS).
Results filed as inconclusive are left out. Entries that show only a call come without a potency. Activity calls are given as the source filed them. Unless noted, calls follow the shape of the dose curve; as a rule, active = well fitted curve in the direction sought with a large enough effect; inconclusive = small, poorly fitted or top-dose-only effect, or another doubt; inactive = no such curve, though single readings can be large; an effect the other way counts as inactive or inconclusive.

Experiments:
[1] = Nrf2 qHTS screen for inhibitors: Validation (AID 493153); settings: Potency: luciferase luminescence; viability change: measured here: cytotoxicity max response
Procedure, shortened: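 Concentration-response on A549 ARE_Fluc reporter cells exposed 18-24 h at 37 C, 5% CO2. Cytotoxicity read first by CellTiter-Fluor fluorescence (Ex 405/Em 525), then Nrf2 inhibition by BugLite luminescence after 15 min.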

[2] = qHTS for Inhibitors of Cell Surface uPA Generation: Validation Assay (AID 493164);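 also: RAW 264.7 macrophage cells exposed to compound for 18 h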
Procedure, shortened: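 ATP-Lite luminescence read-out: ATP remains high when uPA activity-dependent LF translocation into the cytoplasm is blocked. RAW 264.7 cells, 18 h compound exposure at 37 C; 7-point titration, 2.45 nM to 38.3 uM final.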

[3] = target: Galactokinase (Homo sapiens) (UniProt P51570); experiment: qHTS Validation Assay for Inhibitors of Human Galactokinase (GALK) (AID 493189)
Galactokinase (Homo sapiens), sequence (P51570 whole entry, looked up): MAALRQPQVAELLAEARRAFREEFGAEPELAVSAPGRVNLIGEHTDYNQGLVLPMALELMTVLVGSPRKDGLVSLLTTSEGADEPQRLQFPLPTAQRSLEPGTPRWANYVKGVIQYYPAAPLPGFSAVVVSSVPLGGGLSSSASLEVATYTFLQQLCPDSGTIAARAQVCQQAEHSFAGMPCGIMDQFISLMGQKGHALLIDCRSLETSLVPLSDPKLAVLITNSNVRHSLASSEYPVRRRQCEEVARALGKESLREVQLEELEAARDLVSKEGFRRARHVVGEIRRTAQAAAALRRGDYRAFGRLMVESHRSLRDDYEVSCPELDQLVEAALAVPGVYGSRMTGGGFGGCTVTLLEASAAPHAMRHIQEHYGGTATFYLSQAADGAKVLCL
Procedure, shortened: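 Enzyme activity is inferred from ATP consumption: human GALK phosphorylates galactose (100 uM) using 35 uM ATP for 1 h at room temperature, and luciferase-based Kinase-Glo Plus reports unconsumed ATP.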

[4] = target: Peptidyl-prolyl cis-trans isomerase NIMA-interacting 1 (Homo sapiens) (UniProt Q13526); experiment: qHTS Validation Assay to Find Inhibitors of Pin1 (AID 504536; active = well fitted inhibition curve with a large enough effect in the polarisation, with a control signal flat, not every such curve was filed as active; the % refers to the polarisation)
Peptidyl-prolyl cis-trans isomerase NIMA-interacting 1 (Homo sapiens), sequence (Q13526 whole entry, looked up): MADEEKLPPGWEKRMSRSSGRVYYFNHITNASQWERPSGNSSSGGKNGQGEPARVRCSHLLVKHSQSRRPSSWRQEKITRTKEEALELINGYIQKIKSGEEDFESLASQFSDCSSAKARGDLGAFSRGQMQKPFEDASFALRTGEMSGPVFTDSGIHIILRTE
Procedure, shortened: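 Fluorescence polarization competition: compounds (titration) displace HiFluor-488-labeled Pin1-1b peptide from Pin1 (0.3 uM final) in pH 7.5 HEPES buffer with DTT, 10 min at room temperature; %Activity normalized to no-enzyme wells, curves fitted.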

[5] = target: Phosphoglycerate kinase, glycosomal (Trypanosoma brucei brucei) (UniProt P07378); experiment: qHTS Validation Assay to Find Inhibitors of Phosphoglycerate Kinase (AID 504547)
Phosphoglycerate kinase, glycosomal (Trypanosoma brucei brucei), sequence (P07378 whole entry, looked up): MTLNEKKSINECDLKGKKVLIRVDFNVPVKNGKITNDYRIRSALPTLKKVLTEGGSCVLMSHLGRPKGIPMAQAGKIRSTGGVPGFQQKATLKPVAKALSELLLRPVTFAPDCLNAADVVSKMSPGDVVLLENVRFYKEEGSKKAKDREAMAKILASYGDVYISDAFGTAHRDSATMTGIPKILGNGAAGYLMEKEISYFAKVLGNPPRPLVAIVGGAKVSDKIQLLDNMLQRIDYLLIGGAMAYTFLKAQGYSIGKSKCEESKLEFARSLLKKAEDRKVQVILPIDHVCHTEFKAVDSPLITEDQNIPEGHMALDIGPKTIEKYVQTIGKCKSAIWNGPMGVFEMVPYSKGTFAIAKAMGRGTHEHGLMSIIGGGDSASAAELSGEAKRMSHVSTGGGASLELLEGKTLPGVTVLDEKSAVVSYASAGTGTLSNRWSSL
Procedure, shortened: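 Compounds are pinned into the substrate/PGK mixture, and GAPDH (100nM final) is added to start the reaction by producing 1,3-BPG. After 60 minutes at room temperature, Kinase-Glo Plus is added and luminescence is measured 10 minutes later.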

[6] = target: phosphoglycerate mutase (Leishmania major) (UniProt Q4Q090); experiment: qHTS Validation Assay to Find Inhibitors of Phosphoglycerate Mutase (AID 504548);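 also: end-point luminescence from Kinase-GloPlus after the PGAM reaction; series mostly up to about 58 µM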
phosphoglycerate mutase (Leishmania major), sequence (Q4Q090 1-553): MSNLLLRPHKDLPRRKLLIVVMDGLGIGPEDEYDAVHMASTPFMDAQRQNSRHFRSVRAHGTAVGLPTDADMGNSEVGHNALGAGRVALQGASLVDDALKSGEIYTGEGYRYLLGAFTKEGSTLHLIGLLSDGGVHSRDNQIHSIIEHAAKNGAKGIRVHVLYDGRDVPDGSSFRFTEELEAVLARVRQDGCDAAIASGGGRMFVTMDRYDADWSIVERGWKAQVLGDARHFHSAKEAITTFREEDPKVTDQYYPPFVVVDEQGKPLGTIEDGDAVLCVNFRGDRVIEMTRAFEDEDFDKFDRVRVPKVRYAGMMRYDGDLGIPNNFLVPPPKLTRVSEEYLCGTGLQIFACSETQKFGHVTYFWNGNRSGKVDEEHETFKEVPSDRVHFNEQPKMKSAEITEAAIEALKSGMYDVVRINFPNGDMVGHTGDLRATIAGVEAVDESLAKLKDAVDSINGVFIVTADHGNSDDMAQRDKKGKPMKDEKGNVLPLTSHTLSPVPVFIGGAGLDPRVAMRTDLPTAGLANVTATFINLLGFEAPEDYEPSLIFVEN
Procedure, shortened: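 L. major PGAM (1.25nM final) was added to substrate buffer and pinned compound, incubated 45 minutes at room temperature, then Kinase-GloPlus added; luminescence read after 10 minutes. Buffer: 100 mM TEA pH 7.6, 5 mM MgCl2, 0.01% Tween-20.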

[7] = Inducers of the Endoplasmic Reticulum Stress Response (ERSR) in human glioma: Validation (AID 504836)
Procedure, shortened: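 Stably transfected U87-MG glioma cells carrying a GRP78-based luciferase sensor; 16 h compound incubation. Luminescence end-point read 10 min after Bright-Glo addition at room temperature.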

[8] = target: Ubiquitin carboxyl-terminal hydrolase 1 (Homo sapiens) (UniProt O94782); experiment: Inhibitors of USP1/UAF1: Pilot qHTS (AID 504865);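 also: rhodamine fluorescence freed from ubiquitin-rhodamine substrate followed over time; top concentration of the series differs between compounds; nearly all actives have a fitted effect of over 35% in size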
Ubiquitin carboxyl-terminal hydrolase 1 (Homo sapiens), sequence (O94782 whole entry, looked up): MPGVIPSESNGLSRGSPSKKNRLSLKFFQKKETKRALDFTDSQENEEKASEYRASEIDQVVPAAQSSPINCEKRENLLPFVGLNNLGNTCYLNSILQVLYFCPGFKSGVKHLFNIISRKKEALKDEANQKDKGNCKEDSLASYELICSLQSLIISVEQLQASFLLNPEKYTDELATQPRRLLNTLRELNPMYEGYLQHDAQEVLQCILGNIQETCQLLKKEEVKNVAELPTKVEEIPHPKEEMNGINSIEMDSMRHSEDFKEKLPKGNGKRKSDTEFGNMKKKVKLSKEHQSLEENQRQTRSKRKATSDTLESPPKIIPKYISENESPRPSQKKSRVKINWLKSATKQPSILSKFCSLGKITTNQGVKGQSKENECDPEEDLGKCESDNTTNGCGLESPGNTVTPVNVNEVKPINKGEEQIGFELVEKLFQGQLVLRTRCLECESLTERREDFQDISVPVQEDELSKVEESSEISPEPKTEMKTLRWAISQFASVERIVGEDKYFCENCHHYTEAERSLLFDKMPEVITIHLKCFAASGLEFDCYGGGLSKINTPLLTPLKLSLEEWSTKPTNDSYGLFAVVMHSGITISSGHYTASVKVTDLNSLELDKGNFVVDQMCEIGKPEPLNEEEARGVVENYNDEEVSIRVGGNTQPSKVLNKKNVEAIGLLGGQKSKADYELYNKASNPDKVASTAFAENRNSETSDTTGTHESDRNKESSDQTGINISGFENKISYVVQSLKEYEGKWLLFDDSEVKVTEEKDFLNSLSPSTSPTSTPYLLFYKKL
Procedure, shortened: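 Enzyme-free wells gave the negative control, while test wells held 1nM USP1/UAF1 preincubated with compound for 15 min at room temperature. Ub-Rho at 150nM final started the reaction, and fluorescence at 480/540 nm was recorded kinetically.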

[9] = qHTS for Inhibitors of ATXN expression: Validation of Cytotoxic Assay (AID 588349)
Procedure, shortened: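 Cytotoxicity counter-screen: ATP-based luminescent viability (CellTiter Glo) after 72 hr exposure of HEK293 cells to a compound titration at 37 degrees C.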

[10] = qHTS for Inhibitors of ATXN expression: Validation (AID 588378); also: series mostly up to about 57 µM; nearly all actives have a fitted effect of over 75% in size
Procedure, shortened: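 After a 2 h attachment and 24 h compound incubation, HEK293-ATXN2-FFLuc wells are read for fluorescence at 405 nm excitation/525 nm emission as a viability measure, then for Bright-Glo luminescence reflecting ATXN2 expression.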

[11] = target: Glutaminase kidney isoform, mitochondrial (Homo sapiens) (UniProt O94925); experiment: qHTS for Inhibitors of Glutaminase (GLS): LOPAC Validation (AID 624146);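 also: glutamate product detected by oxidase and peroxidase coupled Amplex red fluorescence gain; series mostly up to about 46 µM; nearly all actives have a fitted effect of over 60% in size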
Glutaminase kidney isoform, mitochondrial (Homo sapiens), sequence (O94925 whole entry, looked up, canonical isoform): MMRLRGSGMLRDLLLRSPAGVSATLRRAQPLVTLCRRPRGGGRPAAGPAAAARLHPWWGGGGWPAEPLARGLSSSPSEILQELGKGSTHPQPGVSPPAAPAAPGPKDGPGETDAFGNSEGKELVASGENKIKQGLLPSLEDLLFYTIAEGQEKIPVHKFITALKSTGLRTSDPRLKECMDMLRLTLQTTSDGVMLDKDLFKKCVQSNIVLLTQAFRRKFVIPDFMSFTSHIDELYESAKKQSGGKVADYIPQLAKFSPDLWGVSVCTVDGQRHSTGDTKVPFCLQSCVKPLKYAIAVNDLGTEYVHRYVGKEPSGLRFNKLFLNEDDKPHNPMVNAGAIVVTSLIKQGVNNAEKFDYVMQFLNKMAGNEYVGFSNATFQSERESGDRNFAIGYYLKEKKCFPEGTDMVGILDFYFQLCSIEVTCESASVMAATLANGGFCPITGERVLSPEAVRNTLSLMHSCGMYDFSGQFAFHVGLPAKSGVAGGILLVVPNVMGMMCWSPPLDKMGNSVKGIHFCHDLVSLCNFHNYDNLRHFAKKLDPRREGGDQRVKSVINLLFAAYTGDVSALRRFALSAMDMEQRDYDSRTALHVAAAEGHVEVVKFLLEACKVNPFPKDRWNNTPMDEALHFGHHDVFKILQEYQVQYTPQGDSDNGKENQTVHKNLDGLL
Procedure, shortened: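 Read-out is an Amplex red fluorescence increase coupled through glutamate oxidase and HRP, measured before and after 30 min room-temperature incubation. hKGA is in 45 mM KH2PO4 (pH 8.2) with 0.02% Tween-20; glutamine added as 1mM solution.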

[12] = qHTS of Trypanosoma Brucei Inhibitors: LOPAC Validation (AID 624147)
Procedure, shortened: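 Luminescence from Kinase-Glo Plus, added after a 45-minute room-temperature reaction, served as the end-point read-out. The enzyme and substrate were preincubated with compound before ADP (130 uM final) initiated turnover. Concentration-effect curves came from normalized qHTS data.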

[13] = target: Glucagon-like peptide 1 receptor (Homo sapiens) (UniProt P43220); experiment: qHTS of GLP-1 Receptor Agonists: LOPAC Validation (AID 624148);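 also: higher luminescence signal means agonism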
Glucagon-like peptide 1 receptor (Homo sapiens), sequence (P43220 whole entry, looked up): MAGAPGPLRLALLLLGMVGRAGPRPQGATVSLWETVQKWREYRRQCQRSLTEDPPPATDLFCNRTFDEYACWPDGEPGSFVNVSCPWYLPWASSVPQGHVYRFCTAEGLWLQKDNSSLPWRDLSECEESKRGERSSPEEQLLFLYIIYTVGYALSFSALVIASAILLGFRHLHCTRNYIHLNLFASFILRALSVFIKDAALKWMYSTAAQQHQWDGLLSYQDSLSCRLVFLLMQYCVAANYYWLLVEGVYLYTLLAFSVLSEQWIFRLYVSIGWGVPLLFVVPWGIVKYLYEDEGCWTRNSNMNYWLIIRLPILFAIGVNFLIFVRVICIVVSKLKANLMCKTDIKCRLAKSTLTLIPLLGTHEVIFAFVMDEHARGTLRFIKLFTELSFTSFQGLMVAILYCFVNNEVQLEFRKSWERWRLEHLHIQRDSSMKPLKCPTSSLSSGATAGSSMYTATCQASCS
Procedure, shortened: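 HEK293 cells stably co-expressing GLP-1R and a cAMP-responsive luciferase reporter, plated 12 hours before compound, then incubated 4-6 hr at 37 deg C. Luminescence read 12 min after detection reagent.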

[14] = qHTS of Nrf2 Activators: LOPAC Validation (AID 624149)
Procedure, shortened: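 Luciferase signal from ARE activation, read with Steady-Glo after 30 min at room temperature. Compounds were pin-transferred onto AREc32_Fluc cells (1000/well, OPTI-MEM/5% FBS, seeded overnight) and left 24 hr at 37 deg C.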

[15] = HTS Assay for Allosteric Antagonists of the Human D2 Dopamine Receptor: Hit Validation in HTRF (AID 624455);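 also: stable D1 dopamine receptor cell line scored for blocking the D1 response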
Procedure, shortened: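 Inhibition of the D1-mediated response was measured by HTRF. Cells used were a line stably expressing the D1 dopamine receptor.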

[16] = target: Arylsulfatase A (Homo sapiens) (UniProt P15289); experiment: qHTS screen for enhancers of Arylsulfatase A (ASA1): LOPAC Validation Assay (AID 720538)
Arylsulfatase A (Homo sapiens), sequence (P15289 whole entry, looked up): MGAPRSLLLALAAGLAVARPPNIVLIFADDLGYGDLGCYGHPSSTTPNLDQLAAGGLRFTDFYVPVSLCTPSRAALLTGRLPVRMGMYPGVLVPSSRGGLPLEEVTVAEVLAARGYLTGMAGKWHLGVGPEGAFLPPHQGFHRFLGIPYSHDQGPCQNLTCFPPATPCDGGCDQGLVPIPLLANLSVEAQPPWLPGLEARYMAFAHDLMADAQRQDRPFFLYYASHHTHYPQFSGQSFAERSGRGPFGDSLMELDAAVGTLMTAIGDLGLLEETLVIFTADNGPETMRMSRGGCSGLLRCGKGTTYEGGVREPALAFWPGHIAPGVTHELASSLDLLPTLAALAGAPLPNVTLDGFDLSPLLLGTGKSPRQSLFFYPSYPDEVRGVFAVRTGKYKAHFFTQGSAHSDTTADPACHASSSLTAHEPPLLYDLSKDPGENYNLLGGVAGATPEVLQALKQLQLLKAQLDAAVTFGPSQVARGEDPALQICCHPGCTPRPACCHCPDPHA
Procedure, shortened: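 Cell-based enhancement test: residual ASA activity in SV40-transformed I179S patient fibroblasts is measured by pNCS turnover (0.5mM final, 14h, room temperature) following 48h compound incubation; higher fluorescence indicates activation.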

[17] = qHTS for compounds that reverse cellular toxicity of Amyloid beta (A-beta) peptide in yeast: LOPAC Validation Assay (AID 720559)
Procedure, shortened: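 Here, A-beta-toxic yeast grow with test compounds at 30 C for 48 hr before optical density at 600 nm is recorded; data are normalized against DMSO and the FeCl3-clioquinol control.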

O=[N+]([O-])c1ccc(O[C@@H]2O[C@H](CO)[C@@H](O)[C@H](O)[C@H]2F)c([N+](=O)[O-])c1
viability change [1]: -9.61%
outcome [2]: inactive
outcome [3]: inactive
Potency [4]: inactive
Potency [5]: inactive
outcome [6]: inactive
outcome [7]: inactive
Potency [8]: inactive
outcome [9]: inactive
Potency [10]: inactive
outcome [11]: inactive
outcome [12]: inactive
outcome [13]: inactive
outcome [14]: inactive
outcome [15]: inactive
Potency [16]: inactive
outcome [17]: inactive
